An excerpt weighted towards active compounds, which were near 10% of everything screened.
CtBP-E1A blk: CtBP/E1A binding inhibition. AlphaScreen GST-E1A/His-CtBP binding, 1536-well; stronger effect = lower value. activity change, % (concentration not given with the values). 0.49% of 340,000 active; in the data active = activity change below about -65%; inconclusive = mostly about -30% to -63%
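GST-E1A and His-tagged CtBP (125 nM each as 5X stock) were preincubated with pin-transferred compound for 2 h at 37 °C in the dark, then glutathione donor and nickel acceptor beads were added for 1 h before AlphaScreen reading.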
G9a block: G9a (human) methyltransferase inhibition | Q96KQ7 | G9a H3K9 monomethylation, AlphaScreen, 2 h | Potency, µM (highest dose often 102 µM), most hits filed as inhibitors | 8.8% of 350,000 active | AID 504332; also: nearly all actives have a fitted effect of over 75% in size
Target sequence (Q96KQ7 913-1193 limits assumed): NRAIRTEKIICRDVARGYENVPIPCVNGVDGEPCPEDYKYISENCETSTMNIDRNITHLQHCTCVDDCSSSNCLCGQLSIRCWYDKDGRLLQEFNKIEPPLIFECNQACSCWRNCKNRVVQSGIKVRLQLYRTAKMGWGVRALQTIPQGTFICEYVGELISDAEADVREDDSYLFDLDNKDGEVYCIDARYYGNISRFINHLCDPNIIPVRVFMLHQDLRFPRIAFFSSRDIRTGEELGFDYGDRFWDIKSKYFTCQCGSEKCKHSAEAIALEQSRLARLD
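Chemiluminescent proximity detection of H3K9 monomethylation, read after 10 min bead incubation in the dark. Reaction: 20 nM G9a, 500 nM biotin-H3K9 peptide, 20 uM SAM cofactor, 2 h, room temperature, following 15 min enzyme-compound preincubation.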
JMJD2A Tudor: inhibitors of human JMJD2A Tudor domain | O75164 | AlphaScreen JMJD2A-Tudor / H3K4me3 peptide binding | Potency, µM (titrated, usually from 114 µM), actives largely listed as inhibitors | 4.4% of 390,000 active; also: nearly all actives have a fitted effect of over 50% in size
HP1b chromo inh: blocks HP1-beta chromodomain binding to methylated histone tails; P83916; AlphaScreen HP1-beta / biotin-H3K9me3 peptide binding; Potency, µM (series often up to 114 µM), most hits filed as inhibitors; 0.56% of 390,000 active; also: nearly all actives have a fitted effect of over 70% in size
Target sequence (P83916 whole entry, looked up): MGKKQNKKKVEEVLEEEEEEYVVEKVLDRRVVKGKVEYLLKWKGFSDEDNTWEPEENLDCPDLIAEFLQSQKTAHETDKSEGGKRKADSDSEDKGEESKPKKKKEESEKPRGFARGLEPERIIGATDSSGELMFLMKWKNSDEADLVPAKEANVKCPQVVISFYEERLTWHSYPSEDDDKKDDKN
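AlphaScreen: HP1-beta (50 nM) preformed 30 min with biotin-H3(1-18)K9me3 peptide (50 nM) in PBS pH 7.4, 0.01% Tween-20. Compound added for 30 min at RT, then streptavidin donor/nickel chelate acceptor beads (10 ug/mL) for 30 min.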
BAZ2B block: BAZ2B (human) inhibition; Q9UIF8; AlphaScreen BAZ2B-H3K14Ac peptide displacement; Potency, µM (top dose mostly 114 µM), usual class: inhibitors; 4.4% of 360,000 active; AID 504333; also: nearly all actives have a fitted effect of over 60% in size
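AlphaScreen displacement of biotin-H3(5-23)K14Ac peptide (50 nM final) from BAZ2B (50 nM final) in PBS pH 7.4, 0.01% Tween-20; complex preformed 30 min RT, then compounds (top 110 uM) 30 min RT, beads 20 min dark.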
Six1-Eya2 blk: blocks human Six1 binding to Eya2; Q15475+O00167; AlphaScreen GST-Six1/His-Eya2 binding, biochemical; stronger effect = lower value; activity change, % (no concentration beside the values); 0.56% of 360,000 active; in the data active = activity change below about -65%; inconclusive = mostly about -30% to -63%
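AlphaScreen with GST-Six1 and His-Eya2 (5X mix: 250 nM and 500 nM), glutathione donor and nickel acceptor beads; buffer 50 mM Tris pH 8.0, 300 mM NaCl, 1 mM TCEP; 1 h at 37 C in the dark.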
Hits are given with their value; [ ] = another dose, or the depositor's remark. Unless noted, calls follow the shape of the dose curve; as a rule, active = well fitted inhibition curve with a large enough effect; inconclusive = small, poorly fitted or top-dose-only effect; inactive = no such curve, though single readings can be large or run the other way.

Cc1nnc(SCC(=O)Nc2nc(-c3ccc(F)cc3)cs2)[nH]c1=O was read as CtBP-E1A blk inactive, G9a block inactive, JMJD2A Tudor inactive, HP1b chromo inh inactive, BAZ2B block inactive and Six1-Eya2 blk inactive.
CC(C)(C)c1ccc(OCCC(=O)OCC(=O)Nc2ccc(N3CCOCC3)cc2)cc1 was read as CtBP-E1A blk inactive, G9a block 44.7µM, JMJD2A Tudor inactive, HP1b chromo inh inactive, BAZ2B block inactive and Six1-Eya2 blk inactive.
COc1ccc(-n2cc(CNCCc3cnc[nH]3)c(-c3cccc(F)c3)n2)cc1 was read as CtBP-E1A blk inactive, G9a block inactive, JMJD2A Tudor inconclusive, HP1b chromo inh inactive, BAZ2B block 50µM and Six1-Eya2 blk inactive.
CN(C[C@H](Cc1ccccc1)N(C[C@H](Cc1cccc2ccccc12)N(CCc1ccccc1)N=O)N=O)N=O was read as CtBP-E1A blk inactive, G9a block inconclusive, JMJD2A Tudor inconclusive, HP1b chromo inh inactive, BAZ2B block 70.8µM and Six1-Eya2 blk inactive.
Screening CCn1c(=O)n(CC2CCC(C(=O)NC(C)C)CC2)c(=O)c2sccc21 (stereo not given) returned G9a block inactive, JMJD2A Tudor inactive, HP1b chromo inh inactive and BAZ2B block inactive.
`COc1ccccc1/C=N/NC(=O)c1c(-c2ccccc2)noc1C` gave CtBP-E1A blk inactive, G9a block inactive[12.7 µM], JMJD2A Tudor inactive, HP1b chromo inh inactive, BAZ2B block inactive and Six1-Eya2 blk inactive.
For O=C(NCC1CC1)c1ccc(-n2ccnc2)c2ccoc12 the results were CtBP-E1A blk inactive and Six1-Eya2 blk inactive.
COc1ccc(C=NNc2nc3c([nH]2)c(=O)n(C)c(=O)n3C)cc1 was read as CtBP-E1A blk inactive, JMJD2A Tudor inactive, HP1b chromo inh inactive and Six1-Eya2 blk inactive.
Screening O=C(CN1C(=O)/C(=C2/SC(=S)N(CCS(=O)(=O)O)C2=O)c2ccccc21)Nc1cccc(C(F)(F)F)c1 returned CtBP-E1A blk inactive, JMJD2A Tudor 13µM, HP1b chromo inh 10µM and Six1-Eya2 blk inconclusive.
Screening Cc1ccc(NC(=O)CSc2nc(-c3cccs3)nc3cc(=O)[nH]n23)cc1 returned G9a block inactive, JMJD2A Tudor inactive, HP1b chromo inh inactive and BAZ2B block 79µM.
For CCOc1ccc(-c2nnc(NC(=O)Cc3cc(OC)c(OC)c(OC)c3)o2)cc1 the results were CtBP-E1A blk inactive, G9a block inactive[2.33 µM], JMJD2A Tudor 28µM, HP1b chromo inh inactive, BAZ2B block 22µM and Six1-Eya2 blk inactive.
For CC(=O)N1CCc2cc([N+](=O)[O-])ccc21 the results were CtBP-E1A blk inactive, JMJD2A Tudor inactive, HP1b chromo inh inactive and Six1-Eya2 blk inactive.
`Cc1cccc2nc(CSCc3ccco3)cn12` gave CtBP-E1A blk inactive, G9a block 45µM, JMJD2A Tudor inactive, HP1b chromo inh inactive, BAZ2B block inconclusive and Six1-Eya2 blk inactive.
For CCOC(=O)C(C)Sc1nc(-c2ccccn2)ncc1OC (stereo not given) the results were G9a block inactive, JMJD2A Tudor inactive[11.4 µM], HP1b chromo inh inactive, BAZ2B block 3.2µM and Six1-Eya2 blk -91.
For O=C(O)c1cc([N+](=O)[O-])cc([N+](=O)[O-])c1N1CCN(c2cccc(C(F)(F)F)c2)CC1 the results were G9a block 56µM, JMJD2A Tudor inactive, HP1b chromo inh inactive, BAZ2B block inactive and Six1-Eya2 blk inactive.
For O=C(O)COc1ccccc1/C=N/NC(=O)CSc1nc2ccccc2c(=O)n1-c1ccccc1 the results were CtBP-E1A blk inactive, G9a block inactive, JMJD2A Tudor inactive, HP1b chromo inh inactive, BAZ2B block inconclusive and Six1-Eya2 blk inactive.
CCCOCc1cc(CN2CCN(c3ccccc3OC)CC2)c(O)c2ncccc12 was read as G9a block inconclusive, JMJD2A Tudor 20µM, HP1b chromo inh inactive and BAZ2B block 4.5µM.
For Cc1ccc(C)c(OCCCCn2ccnc2)c1 the results were CtBP-E1A blk inactive, G9a block inconclusive, JMJD2A Tudor inconclusive, HP1b chromo inh inactive, BAZ2B block inconclusive and Six1-Eya2 blk inactive.
Screening CCOC(=O)C1=C(Cc2ccc(OC)cc2)C(=O)c2ccccc2C1=O returned CtBP-E1A blk inactive, G9a block 2.8µM, JMJD2A Tudor 40µM, HP1b chromo inh 18µM, BAZ2B block 22µM and Six1-Eya2 blk inactive.
`Cn1c2c(c(=O)n(C)c1=O)C(CC(=O)Nc1ccc(F)cc1)C(=O)N2` (stereo not given) gave CtBP-E1A blk inactive, G9a block inactive, JMJD2A Tudor inactive, HP1b chromo inh inactive, BAZ2B block inconclusive and Six1-Eya2 blk inactive.
Screening CCN(CC)CCOC(=O)c1ccc(NC(=O)CCCN2C(=O)S/C(=C/c3ccc(OC)cc3)C2=S)cc1 returned CtBP-E1A blk inactive, G9a block 40µM, JMJD2A Tudor inconclusive, HP1b chromo inh inconclusive, BAZ2B block inconclusive and Six1-Eya2 blk inactive.
For Cc1cc(C)c(S(=O)(=O)/N=C2\C=CC(=O)C(Cl)=C2)c(C)c1 the results were CtBP-E1A blk inactive, G9a block 7.9µM, JMJD2A Tudor 32µM, HP1b chromo inh inconclusive, BAZ2B block inactive and Six1-Eya2 blk inactive.
Screening Cn1c(=O)c2c(nc(Oc3ccccc3Cl)n2Cc2ccc(C#N)cc2)n(C)c1=O returned G9a block inactive, JMJD2A Tudor inactive and HP1b chromo inh inactive.
For COc1cc2c(cc1OC)-c1cc(NC3CCCCCCC3)nc(=O)n1CC2 the results were CtBP-E1A blk -85, G9a block 45µM, JMJD2A Tudor inactive, HP1b chromo inh inactive, BAZ2B block inactive and Six1-Eya2 blk -80.
For O=C(CNC1CCCC1)Nc1ccc(N2CCCCCC2)cc1 the results were CtBP-E1A blk inactive, G9a block 5.6µM, JMJD2A Tudor 2.8µM, HP1b chromo inh 40µM, BAZ2B block 22µM and Six1-Eya2 blk inconclusive.
For CC(=O)Nc1ccc(NC(=O)CSC2=NS(=O)(=O)c3cc(Cl)ccc3N2)cc1 the results were CtBP-E1A blk inactive, G9a block 10µM, JMJD2A Tudor inactive, HP1b chromo inh inactive, BAZ2B block inactive and Six1-Eya2 blk inactive.
CC1CCCC(C)N1/N=C/c1cccc([N+](=O)[O-])c1 (stereo not given) was read as CtBP-E1A blk inactive, G9a block inactive, JMJD2A Tudor inconclusive, HP1b chromo inh inactive, BAZ2B block inactive[0.457 µM] and Six1-Eya2 blk inconclusive.
`Cc1ccc(NC(=O)Cn2nc3c(cc2=O)CCCC3)cc1Cl` gave G9a block inactive, JMJD2A Tudor inactive, HP1b chromo inh inactive and BAZ2B block inactive.
`C/C(=N\NC(=O)c1ccccn1)c1ccc(Cl)cc1` gave CtBP-E1A blk inactive, JMJD2A Tudor inactive, HP1b chromo inh inactive, BAZ2B block inconclusive and Six1-Eya2 blk inactive.
For Cc1cc(C)c(C(CC(=O)c2cccs2)C(C#N)C#N)c(C)c1 (stereo not given) the results were CtBP-E1A blk inactive, G9a block inactive, JMJD2A Tudor inactive, HP1b chromo inh inactive, BAZ2B block inactive and Six1-Eya2 blk inactive.

Screens as filed in PubChem.
